Measurements published in PubChem BioAssay (EPA / NIEHS).
The source made the active and inactive calls. Rule for the calls: active = hit-call score of the fitted dose curve at least 0.9, where 1 is the maximum; inactive = score below 0.9.

assay: CCTE_Simmons_MITO_basal_resp_rate: CCTE's HepG2 Seahorse XF Respirometric Screening Assay at Basal Respiratory State, Simmons Lab (AID 2284001); conditions: actives raise or lower the signal
Procedure: CCTE_Simmons_MITO is cell-based, respirometric assay using HepG2 cells and a Seahorse XF Analyzer to measure oxygen consumption rates over four temporal phases spanning a total of 72 minutes: pre-injection (pre-treatment), basal (following test compound injection), maximal (following FCCP uncoupler injection), and inhibited (following rotenone/antimycin A injection)CCTE_Simmons_MITO_basal_resp_rate is one of 4 assay components calculated from the CCTE_Simmons_MITO assay. It is designed to make measurements of basal respiration using a form of respirometric reporter, as detected with […] signals by Seahorse XF96 technology. Data from the assay component CCTE_Simmons_MITO_basal_resp_rate was analyzed at the endpoint, CCTE_Simmons_MITO_basal_resp_rate_OCR, with bidirectional fitting relative to DMSO as the negative control and baseline of activity. Using a type of respirometric reporter, measures of basal respiration for gain or loss-of-signal activity can be used to understand cellular oxygen consumption as it relates to cellular respiration. To generalize the intended target to other relatable targets, this assay endpoint is annotated to the mitochondria intended target family, where the subfamily is respiration.
Test chemicals were administered as a titrated series of 7 concentrations from 125 nM up to 100 uM [final] prior to kinetic endpoint detection at 6 minute intervals [3 min mix followed by 3 minutes measure] for 72 minutes. Three biological replicates of technical singles were run for every chemical concentration tested. Dimethylsulfoxide [DMSO] was used as the vehicle control. The electron transport chain inhibitor fenpyroximate was used as the positive control for decreased basal respiration and was administered as a titrated series of 6 concentrations from 250 nM up to 2.75 uM [final] with technical triplicates for the top concentration only. The uncoupler 2,4-dintirophenol was used as the positive control for increased basal respiration and was administered as a titrated series of 6 concentrations from 938 nM up to 40 uM [final] with technical triplicates for the top concentration only. A Seahorse XF Analzyer is required to measure the response.

Structure (SMILES)	AC50	outcome
CC(C)=CC1C(C(=O)OCN2C(=O)C3=C(CCCC3)C2=O)C1(C)C (configuration not stated)	42.5 µM (active)	
CCc1cccc(CC)c1N(COC)C(=O)CCl	36.6 µM (active)	
COP(=O)(OC)OC(Br)C(Cl)(Cl)Br (configuration not stated)		inactive
CCC(CC)Nc1c([N+](=O)[O-])cc(C)c(C)c1[N+](=O)[O-]	24.8 µM (active)	
CCOP(=S)(Oc1cnc(C(C)(C)C)nc1)OC(C)C (configuration not stated)	59.3 µM (active)	
CCCSP(=O)(OCC)SCCC	32.8 µM (active)	
CCC(=O)Nc1ccc(Cl)c(Cl)c1	41.1 µM (active)	
C=C(C)[C@H]1Cc2c(ccc3c2O[C@@H]2COc4cc(OC)c(OC)cc4[C@@H]2C3=O)O1	0.108 µM (active)	
CCCCOC(=O)[C@@H](C)Oc1ccc(Oc2ccc(C#N)cc2F)cc1		inactive
CCCSP(=O)(OCC)Oc1ccc(Br)cc1Cl (configuration not stated)		inactive
CN(C)[C@@H]1C(=O)C(C(N)=O)=C(O)[C@@]2(O)C(=O)C3=C(O)c4c(O)cccc4[C@@](C)(O)[C@H]3[C@H](O)[C@@H]12		inactive
N#CSCSC#N	32.6 µM (active)	
CC(C)N(C(=O)SCC(Cl)=C(Cl)Cl)C(C)C		inactive
CC(C1CC1)C(O)(Cn1cncn1)c1ccc(Cl)cc1 (configuration not stated)	35.3 µM (active)	
CON=C(C(=O)OC)c1ccccc1CON=C(C)c1cccc(C(F)(F)F)c1	8.73 µM (active)	
CCCOCC(=Nc1ccc(Cl)cc1C(F)(F)F)n1ccnc1		inactive
FC(F)C(F)(F)OCC(Cn1cncn1)c1ccc(Cl)cc1Cl (configuration not stated)	12.8 µM (active)	
CSC1=N[C@@](C)(c2ccccc2)C(=O)N1Nc1ccccc1	50 µM (active)	
O=[N+]([O-])c1cc(C(F)(F)F)c(Cl)c([N+](=O)[O-])c1Nc1ncc(C(F)(F)F)cc1Cl	14.2 µM (active)	
C[Si](Cn1cncn1)(c1ccc(F)cc1)c1ccc(F)cc1	13.9 µM (active)	
CC(COc1ccc(Oc2ccccc2)cc1)Oc1ccccn1 (configuration not stated)		inactive
CC[C@H](C)[C@H]1O[C@]2(C=C[C@@H]1C)C[C@@H]1C[C@@H](C/C=C(\C)[C@@H](O[C@H]3C[C@H](OC)[C@@H](O[C@H]4C[C@H](OC)[C@@H](NC)[C@H](C)O4)[C@H](C)O3)[C@@H](C)/C=C/C=C3\CO[C@@H]4[C@H](O)C(C)=C[C@@H](C(=O)O1)[C@]34O)O2	25.7 µM (active)	
CCc1cccc(C)c1N(C(=O)CCl)C(C)COC (configuration not stated)	23.7 µM (active)	
CCOP(=S)(OCC)SCCSCC		inactive
CCOP(=O)(NC(C)C)Oc1ccc(SC)c(C)c1 (configuration not stated)		inactive
CC1(C(=O)Nc2ccc(O)c(Cl)c2Cl)CCCCC1	29.8 µM (active)	
C#CCC1=C(C)C(OC(=O)C2C(C=C(C)C)C2(C)C)CC1=O (configuration not stated)	34.9 µM (active)	
